Only some compounds are listed: those with a hit (about 11% of all), similar ones and a draw of the others.
L3MBTL1 block – blocks human L3MBTL1. Q9Y468. AlphaScreen L3MBTL1–H3K9me1 peptide binding. Potency, µM (doses to about 57.1 µM), without a hit: at the highest dose activity, negative = inhibition, usual class: inhibitors. 0.66% of 230,000 active. AID 485360; note: % is set by controls: 0 for no effect and ±100 for the full control effect; nearly all actives have a fitted effect of over 60% in size
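AlphaScreen proximity signal between nickel-chelate acceptor and streptavidin donor beads (final 10 ug/mL) reports binding of 50 nM L3MBTL1 to 75 nM biotin-H3 K9me1 peptide; complex incubated with compounds 30 min at room temperature; cefsulodin titration as control.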
JMJD2A Tudor inh – inhibitors of human JMJD2A Tudor domain | O75164 | AlphaScreen JMJD2A-Tudor / H3K4me3 peptide binding | Potency, µM (titrated, usually from 114 µM), inactives show at the highest dose activity change, negative = inhibition, hits mostly inhibitors | 4.4% of 390,000 active; note: % is set by controls: 0 for no effect and ±100 for the full control effect; nearly all actives have a fitted effect of over 50% in size
HP1b binding inh – inhibitors of HP1-beta chromodomain binding to methylated histone tails. Potency, µM (series often up to 114 µM), for inactives: at the highest dose activity change, negative = inhibition, most hits filed as inhibitors. 0.56% of 390,000 active. AlphaScreen HP1-beta / biotin-H3K9me3 peptide binding. P83916; note: nearly all actives have a fitted effect of over 70% in size
Target sequence (P83916 whole entry, looked up): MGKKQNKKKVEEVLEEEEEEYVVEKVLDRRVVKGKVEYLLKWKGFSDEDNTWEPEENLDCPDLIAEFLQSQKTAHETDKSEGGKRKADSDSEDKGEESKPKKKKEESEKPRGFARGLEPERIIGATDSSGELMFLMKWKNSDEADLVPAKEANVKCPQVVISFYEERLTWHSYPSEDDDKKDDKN
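Compound inhibition of the preformed complex between 50 nM HP1-beta and 50 nM biotinylated H3K9me3 peptide was read by AlphaScreen. Buffer was PBS pH 7.4 with 0.01% Tween-20. Incubations ran 30 min at room temperature, with 10 ug/mL donor/acceptor beads.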
BAZ2B block – BAZ2B (human) inhibition; Q9UIF8; AlphaScreen BAZ2B-H3K14Ac peptide displacement; Potency, µM (highest dose often 114 µM), for inactives: at the top dose activity change, negative = inhibition, hits mostly inhibitors; 4.4% of 360,000 active; note: % is set by controls: 0 for no effect and ±100 for the full control effect; nearly all actives have a fitted effect of over 60% in size
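AlphaScreen displacement: compounds (up to 110uM) incubated 30 min at room temperature with a preformed 50 nM BAZ2B/50 nM biotinylated H3K14Ac peptide complex in PBS pH 7.4 with Tween-20. Donor and acceptor beads at 10 ug/mL final added, 20 min light-protected before reading.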
G9a inh – blocks human histone lysine methyltransferase G9a; Potency, µM (top dose mostly 102 µM), without a hit: at the highest dose activity, negative = inhibition, usual class: inhibitors; 8.8% of 350,000 active; Q96KQ7; G9a H3K9 monomethylation, AlphaScreen, 2 h; AID 504332; note: % is set by controls: 0 for no effect and ±100 for the full control effect; nearly all actives have a fitted effect of over 75% in size
Target sequence (Q96KQ7 913-1193 limits assumed): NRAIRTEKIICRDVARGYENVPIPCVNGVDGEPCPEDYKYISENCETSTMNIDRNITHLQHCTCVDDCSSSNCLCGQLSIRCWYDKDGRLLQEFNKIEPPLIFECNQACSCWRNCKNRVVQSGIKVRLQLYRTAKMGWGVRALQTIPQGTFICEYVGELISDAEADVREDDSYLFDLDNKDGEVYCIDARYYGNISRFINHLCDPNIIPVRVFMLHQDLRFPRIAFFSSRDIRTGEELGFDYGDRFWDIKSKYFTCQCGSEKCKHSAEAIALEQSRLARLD
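Enzyme 20 nM + cpd, 15 min RT; add b-H3K9 pep 500 nM / SAM 20 uM; 2 h RT; anti-H3K9me1 Ab 0.5 ug/mL + SA donor / anti-rabbit acceptor beads 20 ug/mL each, 10 min; AlphaScreen read.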
* = called active by the depositor; ? = inconclusive; . = no result shown; [ ] = another dose, or the depositor's remark. Calls come from the whole dose curve; as a rule, active = well fitted inhibition curve with a large enough effect; inconclusive = small, poorly fitted or top-dose-only effect; inactive = no such curve, though single readings can be large or run the other way. Potency is the fitted concentration of half-maximal effect.

SMILES | L3MBTL1 block | JMJD2A Tudor inh | HP1b binding inh | BAZ2B block | G9a inh
CCN(C(=O)CCS(=O)(=O)c1cccc2nonc12)c1ccc(C)c(C)c1 | . | -15% | 9% | -17% | 16µM*
O=[N+]([O-])c1ccc(CN2CCN(c3ccccc3Cl)CC2)o1 | -4% | 22µM* | ? | 50µM* | 28µM*
O=[N+]([O-])c1cc(/C=N/N2CCN(c3ccccc3)CC2)ccc1Cl | -9% | -3% | 38% | ? | -18%[59 µM]
CC1CCN(S(=O)(=O)c2ccc3c(ccc(=O)n3CC(=O)Nc3ccc(C(C)C)cc3)c2)CC1 | . | -13% | 8%[57 µM] | -7% | -9%[59 µM]
Cc1ccccc1C(=O)Nc1nnc(-c2ccco2)o1 | 22% | 50µM* | 39% | 50µM* | -13%[59 µM]
O=C(c1ccc(-c2cccc(C(F)(F)F)c2)o1)N1CCCCCCC1 | 2% | 19% | -9% | -9% | 50µM*
O=C(N=Nc1ccc(NOC(=O)c2ccccc2Br)cc1)c1ccccc1O | -9% | . | . | 7.9µM* | 25µM*
CCCCc1cc(=O)oc2cc(C)c3c(C(C)(C)C)coc3c12 | . | 28% | 4% | -20% | -36%[59 µM]
COc1ccc(CCNC(=O)CSc2nc(-c3ccc(F)cc3)cc(C(F)(F)F)n2)cc1OC | . | -20% | 22% | -28% | 1%[59 µM]
Cc1c(C(=O)NCc2ccco2)oc2ccc(Br)cc12 | ? | -10% | 10% | ? | ?
CCc1ccccc1NC(=O)N1CCCn2nc(C)cc21 | . | 7% | 36% | -2% | 4%[59 µM]
O=C1C2C3C=CC(C4CC34)C2C(=O)N1/N=C/c1ccc(-c2ccc([N+](=O)[O-])cc2)o1 (configuration not stated) | -11% | -1% | 27% | -12% | 4%[59 µM]
Cc1ccc(S(=O)(=O)N(Cc2nc(-c3cccc(C)c3)no2)C2CCCCC2)cc1 | . | 15% | 50% | -5% | 18%[59 µM]
Cc1ccc(-n2ncc(C(=O)Nc3ccc4c(c3)OCCO4)c2C2CCN(C(=O)OC(C)(C)C)CC2)cc1C | . | -36% | 10% | -14%[57.1 µM] | ?
Cc1ccc2scc(N3CCCC(C)C3)c(=O)c2c1 (configuration not stated) | . | ? | 9% | -29% | ?
CCN(CC)CCCn1c2c(c(SCC(=O)Nc3ccc(C)c(F)c3)nc1=O)CCC2 | 4% | -8% | 24% | 5% | 56µM*
CC(C)C1COc2cc3oc(=O)ccc3cc2O1 (configuration not stated) | . | . | . | . | -29%[2.33 µM]
CC1=C(C(=O)Nc2ccc(C)cc2C)C(c2cccs2)n2nc(SCc3cccc(C)c3)nc2N1 (configuration not stated) | . | -12% | 26% | ? | -4%[59 µM]
COc1ccc(S(=O)(=O)N2CCOCC2)cc1NC(=O)CCOc1ccc(C(C)(C)C)cc1 | -4% | -24% | 5% | 4% | -38%
Cc1ccccc1-n1c(SCC(=O)c2ccccc2)nnc1-c1ccc(F)cc1 | . | -18% | 41% | ? | 19%[59 µM]
O=C(Oc1c(Cl)cc(Cl)c2cccnc12)c1ccco1 | . | 89µM* | 23% | ? | ?
CCOc1cc(N2CCOCC2)c(OCC)cc1NC(=O)CN1CCCC1 | -10% | ? | 4% | 13µM* | 3.2µM*
O=C(Cn1cc(SCc2ccccc2F)c2ccccc21)N1CCCCCC1 | . | 5% | 50% | -3% | -1%[59 µM]
Cc1c(C(=O)OCC(C)C)[nH]c2c1C(=O)CC(c1ccco1)C2 (configuration not stated) | ? | ? | 18% | 50µM* | 40µM*
O=C1c2ccccc2C(=O)c2c1cccc2N1CCOCC1 | ? | 35µM* | 40µM* | 16µM* | .
SMILES | L3MBTL1 block | JMJD2A Tudor inh | HP1b binding inh | BAZ2B block | G9a inh
CC(C)CN(C(=O)CSc1nn(-c2ccc(Cl)cc2)c(=S)s1)C1CCS(=O)(=O)C1 (configuration not stated) | 27% | -15% | 5% | 0% | 20µM*
CCc1nnc(NC(=O)CSc2nc(-c3ccc(OC)cc3)ns2)s1 | 7% | -8% | 43% | -1% | ?
CCOC(=O)Cn1c(-c2ccccn2)nc2ccccc21 | -1% | -8% | 20% | -2% | -19%
Cc1ccc(/C=C/C(=O)c2cc(Br)ccc2OC(=O)c2ccco2)cc1 | -9% | -11%[11.4 µM] | -26% | -22% | -49%[59 µM]
Cc1cc2c(s1)c1cnn(Cc3ccc(Br)cc3F)c(=O)c1n2C | . | -22% | . | . | .
CCOc1ccccc1-n1nnc(-c2nc(-c3ccccc3C)no2)c1C | . | 13% | 62% | 6% | 5%[59 µM]
Cc1ccc(-c2csc(NCCn3c(-c4ccncc4)nc4ccccc43)n2)cc1 | -3% | -23% | 6% | -37% | 20µM*
COc1ccc(/C=N/Nc2ccc(C(=O)O)cc2)cc1Br | . | -26% | 12% | ? | 35µM*
COC(=O)C(CCSC)NC(=O)c1cc2c(n(-c3ccc(C)cc3)c1=O)CCCC2=O (configuration not stated) | ? | -9% | 27%[57 µM] | 50µM* | 0.56µM*
COC(=O)c1c(NC(=O)CSc2nnc(-c3ccco3)n2C)sc(C)c1C | -5% | 79µM* | ? | -9% | -13%[59 µM]
O=C(Cn1c(=O)oc2ccccc21)NCc1ccccc1Cl | . | -1% | -3% | 5% | 7%[59 µM]
COc1cc2c(cc1OC)n(CC(=O)NC1CCCCCC1)n1c(C)cc(=O)nc21 | . | 50µM* | -14% | -14% | 23%
CN(C)CCCN(C(=O)c1ccc(S(=O)(=O)N2CCc3ccccc3C2)cc1)c1nc2ccc(F)cc2s1 | . | ? | -31% | -31% | 40µM*
CCN(CC)c1ccc(NC(=O)c2cnc3ccccn3c2=O)c(C)c1 | . | 45µM* | ? | ? | 1.8µM*
Cc1ccc(C)c(NC(=S)NNc2ccc(F)cc2F)c1 | . | 32µM* | ? | 20µM* | 45µM*
Cc1ccc(-c2c3c([nH]c(=S)c2C#N)CCCC3)o1 | ? | 40µM* | ? | 50µM* | 4.5µM*
Cc1ccc(C(=O)c2cn(Cc3cc(C)ccc3C)c3nc(C)ccc3c2=O)cc1 | . | -28% | 1% | -12% | -33%[59 µM]
CC(C)=C[C@@H]1C[C@H](C)[C@H]2CC[C@H](C)c3c(O)c(O)c(C)c1c32 | -7% | 40µM* | ? | 56µM* | 6%[0.501 µM]
Cc1nc(S(=O)(=O)N2CCOCC2)c(C#N)c(C)c1Cl | 0% | 79µM* | 2% | -25% | 81%[59 µM]
CSc1cccc(NC(=O)CN2CCN(Cc3ccccc3C)S2(=O)=O)c1 | . | -6% | 27% | -17% | 5%[59 µM]
CN(C)c1cc(N/N=C\c2ccccc2)nc(N(C)C)n1 | ? | ? | 22% | -37% | -18%
CC(C)C(=O)N1c2ncnn2C2(CCCCC2)[C@@H]2CCCC[C@@H]21 | . | 6% | 33% | 0% | 3%[59 µM]
O=C(O)CSCC(=O)Nc1ccc(S(=O)(=O)N2CCCCC2)cc1 | -7% | 7% | 36% | -2% | 10%[2.33 µM]
CCSc1nc2c(c(-c3ccc(C)o3)c1C#N)CCCC2 | 53% | 84% | 58% | 10% | ?
CCN(CC)S(=O)(=O)c1ccc(/C=C/C(=O)OCC(=O)NCc2cccs2)cc1 | -4% | -17% | 29% | 2% | -10%[59 µM]
Cc1cc(N)n(-c2ccc(Oc3ccccc3)c(S(=O)(=O)O)c2)n1 | ? | -32% | 23% | 56µM* | 50µM*
